Results filed as inconclusive are left out. Activity calls are given as the source filed them. The call rests on the fitted dose curve; in most records, active means well fitted inhibition curve with a large enough effect; inconclusive means small, poorly fitted or top-dose-only effect; inactive means no such curve, though single readings can be large or run the other way.
biological target: Tumor susceptibility gene 101 protein (Homo sapiens) (UniProt Q99816); experiment: qHTS Assay for Iinhibitors of HIV-1 Budding by Blocking the Interaction of PTAP/TSG101: Hit Validation (AID 651600); conditions: PTAP peptide/TSG101 UEV interaction, biochemical assay; series mostly up to 57.5 µM; further: nearly all actives have a fitted effect of over 70% in size
Sequence (Q99816 whole entry, looked up, the tested form may be a part): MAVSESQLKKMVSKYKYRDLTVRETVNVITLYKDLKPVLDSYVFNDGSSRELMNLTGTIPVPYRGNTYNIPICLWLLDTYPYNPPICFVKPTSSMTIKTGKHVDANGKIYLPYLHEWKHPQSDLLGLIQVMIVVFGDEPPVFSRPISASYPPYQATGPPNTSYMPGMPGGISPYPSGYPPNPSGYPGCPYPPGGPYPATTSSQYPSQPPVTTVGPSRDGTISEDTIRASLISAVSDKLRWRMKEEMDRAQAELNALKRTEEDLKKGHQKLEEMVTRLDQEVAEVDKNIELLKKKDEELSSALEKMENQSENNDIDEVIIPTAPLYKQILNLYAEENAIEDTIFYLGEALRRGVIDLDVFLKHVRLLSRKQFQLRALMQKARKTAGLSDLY
Procedure, shortened: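 Compounds are added to the Tsg101 binding domain (10 uM final) in pH 7.5 HEPES buffer. FITC-PTAP peptide follows at 50 nM final. After 20 min at r.t., polarized FITC emission is measured.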
Potency means the concentration at half of the fitted maximal effect.

Potency, active:
O=c1cc2oc3cc(O)c(O)cc3c(-c3ccccc3O)c-2cc1O 13 µM, O=C(NCc1cccc(C(F)(F)F)c1)c1cccc2c1C(=O)c1ccc(N3CCC(Cc4ccccc4)CC3)cc1S2(=O)=O 14.6 µM, Nc1cccc(N2C(=O)c3cccc4c(N)ccc(c34)C2=O)c1 4.11 µM, Cc1ccc(NC(=O)/C(C#N)=C(\N)C(Cl)(Cl)Cl)nc1 18.3 µM

Potency, inactive:
C1=C(c2ccc(-c3ccccc3)cc2)Nc2ncnn2C1c1ccco1 (stereo not drawn), CCCCOC(=O)c1ccc(NC(=O)/C(C#N)=C/c2ccc(-c3ccccc3)o2)cc1, O=[N+]([O-])c1ccc(-c2ccc(/C=N/Nc3nc(N4CCCC4)nc(N4CCCC4)n3)o2)cc1, CCCn1c(=N)c(S(=O)(=O)c2ccccc2)cc2c(=O)n3cccc(C)c3nc21, Brc1ccc(-c2nc3ccccn3c2Nc2ccc3c(c2)OCCO3)o1, COC(=O)c1c(NC(=O)CC2Nc3cc(C)c(C)cc3NC2=O)sc(C)c1C (stereo not drawn), O=C1C=CC(=O)c2c(O)c(CO)c(CO)c(O)c21, COc1ccccc1NC(=O)C(C)OC(=O)C1CC(=O)N(c2ccc3c(c2)OCCO3)C1 (stereo not drawn), C=C1CCN(c2ccc(C(=O)O)cc2[N+](=O)[O-])CC1, CC1(C)CC(=O)C2=C(C1)OC(N)=C(C#N)C2c1cc2c(cc1[N+](=O)[O-])OCO2 (stereo not drawn), O=C(CN1C(=O)NC(Cc2c[nH]c3ccccc23)C1=O)Nc1ccccc1C(F)(F)F (stereo not drawn), COc1ccc(/C=C2/N=C(c3cccs3)OC2=O)cc1OC(C)C, Cc1cccc(CCNC(=O)c2sc3nc4n(c(=O)c3c2C)CCCC4)c1, c1ccc2c(c1)CCCN2Cc1nnnn1CC1CCCO1 (stereo not drawn), O=[N+]([O-])c1cc(Br)cc(/C=N/n2cnnc2)c1O, CCCCCCCCOc1ccc(C2OC34CCCCC3C(C#N)(C#N)C2(C#N)C(=N)O4)cc1 (stereo not drawn), Nc1c(C(=O)O)sc2nc(-c3ccccc3)cc(-c3ccc(Cl)cc3)c12, CCOc1ccc(NC(=O)N(C2CCCCC2)C(C)c2ccncc2)cc1 (stereo not drawn), Cc1ccc2nc(-c3ccco3)c(Nc3ccccc3)n2c1

Source: PubChem BioAssay (NCATS)
